Laboratory results as given in PubChem BioAssay (NCATS).
Results filed as inconclusive are left out. Active and inactive are the calls of the source. Unless noted, calls come from the whole dose curve; as a rule, active = well fitted curve in the direction sought with a large enough effect; inconclusive = small, poorly fitted or top-dose-only effect, or another doubt; inactive = no such curve, though single readings can be large; an effect the other way counts as inactive or inconclusive.

How the values were obtained:
[1] = molecular target: Aldehyde dehydrogenase, mitochondrial (Homo sapiens) (UniProt P05091); assay: qHTS for Inhibitors of the Aldehyde Dehydrogenase Family (ALDH2) Validation screens (AID 2061302; active = well fitted inhibition curve with a large enough effect; title and protocol of this record describe different tests; note: potency is the fitted concentration of half-maximal effect;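 for activity change, negative = inhibition: plate controls were DMSO vehicle for no effect and maximal DPI positive control response for full effect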)
[2] = molecular target: Aldehyde dehydrogenase, mitochondrial (Homo sapiens) (UniProt P05091); assay: qHTS for Inhibitors of the Aldehyde Dehydrogenase Family (ALDH2) Confirmatory screens (AID 2061303; active = well fitted inhibition curve with a large enough effect; title and protocol of this record describe different tests; note: nearly all actives have a fitted effect of over 45% in size; note: potency is the fitted concentration of half-maximal effect; for activity change, negative = inhibition: % is set by controls: 0 for no effect and ±100 for the full control effect)
[3] = qHTS for Inhibitors of the Aldehyde Dehydrogenase Family (ALDH1A2, ALDH1A3, ALDH2, ALDH3A1) (AID 2061307); note: nearly all actives have a fitted effect of over 50% in size; for Potency: test system not described further here; potency is the fitted concentration of half-maximal effect; for activity change, negative = inhibition: % is set by controls: 0 for no effect and ±100 for the full control effect
[4] = molecular target: Aldehyde dehydrogenase, mitochondrial (Homo sapiens) (UniProt P05091); assay: qHTS for Inhibitors of the Aldehyde Dehydrogenase Family (ALDH2) Primary screen (AID 2061308); note: nearly all actives have a fitted effect of over 55% in size; note: potency is the fitted concentration of half-maximal effect;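 for activity change, negative = inhibition: plate controls were vehicle for no effect and reference inhibitor for full effect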
[5] = molecular target: Retinaldehyde dehydrogenase 3 (Homo sapiens) (UniProt P47895); assay: qHTS for Inhibitors of the Aldehyde Dehydrogenase Family (ALDH1A3) Confirmatory screens (AID 2061311); note: nearly all actives have a fitted effect of over 60% in size; note: potency is the fitted concentration of half-maximal effect; for activity change, negative = inhibition: % is set by controls: 0 for no effect and ±100 for the full control effect
[6] = molecular target: Retinal dehydrogenase 2 (Homo sapiens) (UniProt O94788); assay: qHTS for Inhibitors of the Aldehyde Dehydrogenase Family (ALDH1A2) Confirmation screens (AID 2061314); note: nearly all actives have a fitted effect of over 65% in size; note: potency is the fitted concentration of half-maximal effect
[7] = molecular target: Aldehyde dehydrogenase 1A1 (Homo sapiens) (UniProt P00352); assay: qHTS for Inhibitors of the Aldehyde Dehydrogenase Family (ALDH1A1) Confirmatory screens (AID 2061316); note: nearly all actives have a fitted effect of over 65% in size; note: potency is the fitted concentration of half-maximal effect; for activity change, negative = inhibition: % is set by controls: 0 for no effect and ±100 for the full control effect
[8] = molecular target: Retinaldehyde dehydrogenase 3 (Homo sapiens) (UniProt P47895); assay: qHTS for Inhibitors of the Aldehyde Dehydrogenase Family (ALDH1A3) Validation screen (AID 2061312); note: % is set by controls: 0 for no effect and ±100 for the full control effect; nearly all actives have a fitted effect of over 45% in size
[9] = BET inhibitor-based combinations targeting novel dependencies in MECOM-rearranged (r) AML: SET-2 cell line (AID 2202231); settings: SET-2 AML cells viability, CellTiter-Glo luminescence, 48 h; viability: hits give low values, series mostly up to about 46 µM;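 note: plate controls were DMSO treated cells for no effect and wells without cells for full effect; nearly all actives have a fitted effect of over 35% in size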
Procedure, shortened: (§1)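 Readout: CellTiter-Glo luminescence. Exposure: 48 h, 11 concentrations, 500 cells/well. Metric: AUC and within-line Z-AUC after DMSO/empty-well normalization.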

[10] = BET inhibitor-based combinations targeting novel dependencies in MECOM-rearranged (r) AML: OCI-AML3 cell line (AID 2202232); settings: Potency: OCI-AML3 viability;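 note: series mostly up to about 46 µM; plate controls were DMSO vehicle wells for no effect and wells without cells for full effect; nearly all actives have a fitted effect of over 35% in size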
Procedure, shortened: as §1

[11] = BET inhibitor-based combinations targeting novel dependencies in MECOM-rearranged (r) AML: MV-4-11 cell line (AID 2202233);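 note: plate controls were DMSO for no effect and blank wells for full effect; nearly all actives have a fitted effect of over 45% in size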
Procedure, shortened: (§2)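 Seeding density was 500 cells/well, and drug exposure lasted 48 hr under standard culture conditions. Read-out used CellTiter-Glo reagent with a 15 min room-temperature incubation before luminescence measurement; AUC and Z-AUC summarize the normalized responses.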

[12] = BET inhibitor-based combinations targeting novel dependencies in MECOM-rearranged (r) AML: HNT-34 cell line (AID 2202234); note: nearly all actives have a fitted effect of over 35% in size; note: potency is the fitted concentration of half-maximal effect;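 for viability (% of control): plate controls were vehicle wells for no effect and cell-free wells for full effect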
Procedure, shortened: as §2

[13] = BET inhibitor-based combinations targeting novel dependencies in MECOM-rearranged (r) AML: UCSD-AML1 cell line (AID 2202235);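 note: series mostly up to about 46 µM; plate controls were DMSO vehicle wells for no effect and blank wells for full effect; nearly all actives have a fitted effect of over 40% in size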
Procedure, shortened: as §2

[14] = BET inhibitor-based combinations targeting novel dependencies in MECOM-rearranged (r) AML: AML-191 cell line (AID 2202236;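 note: plate controls were vehicle wells for no effect and wells without cells for full effect; nearly all actives have a fitted effect of over 35% in size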)
Procedure, shortened: as §1

[15] = BET inhibitor-based combinations targeting novel dependencies in MECOM-rearranged (r) AML: AML-194 cell line (AID 2202237;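 note: plate controls were vehicle wells for no effect and wells without cells for full effect; nearly all actives have a fitted effect of over 40% in size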)
Procedure, shortened: as §1

[16] = molecular target: Retinaldehyde dehydrogenase 3 (Homo sapiens) (UniProt P47895); assay: qHTS for Inhibitors of the Aldehyde Dehydrogenase Family (ALDH1A3) Primary screen (AID 2061315);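 note: plate controls were DMSO vehicle for no effect and reference inhibitor for full effect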

CCOC(=O)C1CCN(c2ccc(NCc3ccc(-c4ccc(C#N)cc4)o3)cc2)CC1
active: Potency [1] 355 nM | Potency [2] 35.5 nM | Potency [3] 634 nM | Potency [5] 7080 nM | Potency [6] 31600 nM | Potency [7] 7980 nM
inactive: Potency [4]

CC(C)NCC(O)c1ccc(O)c(O)c1 (stereo not given)
inactive: Potency [1] | Potency [2] | Potency [3] | Potency [5] | Potency [8] | Potency [6] | Potency [7] | viability [9] 106% | Potency [10] | Potency [11] | Potency [12] | Potency [13] | Potency [14] | Potency [15]

N#Cc1ccc(-c2ccc(CNc3ccc(N4CCC(C#N)CC4)cc3)o2)cc1
inactive: Potency [16]
active: Potency [1] 631 nM | Potency [2] 100 nM | Potency [3] 1270 nM | Potency [4] 100 nM | Potency [5] 7940 nM | Potency [7] 5040 nM

CC1=C(C(=O)O)N2C(=O)[C@@H](NC(=O)C(N)C3=CCC=CC3)[C@H]2SC1 (stereo not given in full)
inactive: Potency [1] | Potency [8]

CC(N)=O
inactive: Potency [1] | Potency [8]

CC(=O)O[C@]1(C(C)=O)CC[C@H]2[C@@H]3C=C(Cl)C4=CC(=O)[C@@H]5C[C@@H]5[C@]4(C)[C@H]3CC[C@@]21C
inactive: Potency [1] | Potency [4] | Potency [8] | Potency [16] | viability [9] 80.8% | Potency [10]

CCN(CC)C(=O)c1ccc(O)c(OC)c1
inactive: Potency [1] | Potency [8]

CN(C)CCC(c1ccc(Br)cc1)c1ccccn1 (stereo not given)
inactive: Potency [1] | Potency [8]

CC(C)(C)OC(=O)N1CCN(c2ccc(NCc3ccc(-c4ccc(C#N)cc4)o3)nc2)CC1
inactive: Potency [16]
active: Potency [1] 708 nM | Potency [2] 447 nM | Potency [3] 15800 nM | Potency [6] 25100 nM | Potency [7] 7120 nM

CC(C)(Oc1ccc(CCNC(=O)c2ccc(Cl)cc2)cc1)C(=O)O
inactive: Potency [1] | Potency [8]

O=C(O)CN(CCOCCOCCN(CC(=O)O)CC(=O)O)CC(=O)O
inactive: Potency [1] | Potency [2] | Potency [3] | Potency [5] | Potency [6] | Potency [7]

O=C(O)/C=C/c1ccc(O)c(O)c1
inactive: Potency [1] | Potency [2] | Potency [3] | Potency [5] | Potency [6] | Potency [7]

CCN(CC)CCCC(C)Nc1ccnc2cc(Cl)ccc12 (stereo not given)
inactive: Potency [1] | activity change, negative = inhibition [4] 0.897% [at 11.2 µM] | Potency [8] | activity change, negative = inhibition [16] 6.44% [at 11.2 µM] | viability [9] 102% | viability (% of control) [10] 92.2% [at 8.46 µM] | viability, % of control [11] 101% [at 8.46 µM] | viability (% of control) [14] 95.1% [at 8.46 µM] | viability (% of control) [15] 111% [at 8.46 µM]
active: Potency [12] 5390 nM

N#Cc1ccc(-c2ccc(CNc3ccc(N4CCC(C(F)(F)F)CC4)cc3)o2)cc1
inactive: Potency [4] | Potency [6]
active: Potency [1] 447 nM | Potency [2] 35.7 nM | Potency [3] 712 nM | Potency [7] 6340 nM

NCC(O)c1ccc(O)c(O)c1 (stereo not given)
inactive: Potency [1] | Potency [8]
